According to PubChem BioAssay (NCI):
About 83,000 compounds went through this panel and 20% of them were active in at least one assay; those are over-represented in the sample as a whole.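 Cells were grown in 96-well plates and exposed to the test compound at a single concentration for 48 hours; results are reported as percent growth, with values below 10 considered active.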 Calls of active or inactive are those of the source.

What was measured:
Experiment in all cases: NCI-60 one-dose screen, 48 h (100 = growth as untreated, 0 = no growth, -100 = all killed)
[1] = system: DU-145 prostate; conditions: 10 µM
[2] = system: K-562 leukemia; conditions: 10 µM
[3] = system: MALME-3M melanoma; conditions: 10 µM
[4] = system: MDA-MB-231 breast; conditions: 10 µM
[5] = system: RXF 393 renal; conditions: 10 µM
[6] = system: SF-268 CNS; conditions: 10 µM
[7] = system: SF-295 CNS; conditions: 10 µM
[8] = system: SF-539 CNS; conditions: 10 µM
[9] = system: UACC-257 melanoma; conditions: 10 µM
[10] = system: M14 melanoma; conditions: 10 µM
[11] = system: HCT-15 colon; conditions: 10 µM
[12] = system: HT29 colon; conditions: 10 µM
[13] = system: SNB-75 CNS; conditions: 10 µM
[14] = system: SNB-19 CNS; conditions: 10 µM
[15] = system: PC-3 prostate; conditions: 10 µM
[16] = system: SK-MEL-5 melanoma; conditions: 10 µM
[17] = system: UACC-62 melanoma; conditions: 10 µM unless noted
[18] = system: LOX IMVI melanoma; conditions: 10 µM
[19] = system: SK-MEL-28 melanoma; conditions: 10 µM
[20] = system: U251 CNS; conditions: 10 µM

Measured: growth

N/N=C(/Cc1ccccc1)NNC(N)=S
inactive: [1] 106% | [2] 103% | [3] 95.4% | [4] 111% | [5] 112% | [6] 97.4% | [7] 105% | [8] 98.5% | [9] 92.3% | [10] 93.5% | [11] 97.5% | [12] 95.7% | [13] 87.7% | [14] 105% | [15] 88.3% | [16] 97.3% | [17] 101% | [18] 94.5% | [19] 114%

O=C(/C=C\c1ccc(O)cc1)c1ccccc1
inactive: [1] 101% | [2] 99.2% | [3] 82.7% | [4] 92.4% | [5] 110% | [6] 90% | [7] 110% | [8] 92.3% | [9] 98% | [10] 72.8% | [11] 88.5% | [12] 86.8% | [13] 81.4% | [14] 104% | [20] 80.7% | [16] 97.3% | [17] 94.8% | [18] 94.4% | [19] 103%

COc1ccc(OC)c(/C=C2\CCc3ccccc3C2=O)c1
inactive: [1] 55.5% | [2] 18.3% | [3] 63.4% | [4] 52.9% | [5] 60.3% | [6] 56.3% | [7] 32% | [8] 26% | [9] 75.3% | [10] 15% | [11] 24.3% | [12] 12.8% | [13] 17.4% | [14] 38.6% | [15] 47.6% | [16] 52.9% | [17] 43.5% | [18] 35.6% | [19] 64.9%

COc1cc2nn(-c3ccccc3N)nc2cc1OC
inactive: [1] 107% | [2] 99.3% | [3] 103% | [4] 116% | [5] 87% | [6] 100% | [7] 105% | [8] 96.5% | [9] 107% | [10] 107% | [11] 102% | [12] 103% | [13] 72.6% | [14] 99.9% | [20] 91.7% | [16] 98.4% | [17] 103% | [18] 94.7% | [19] 109%

CC1(O)CCCCC1O (stereo not drawn)
inactive: [1] 115% | [2] 94.6% | [3] 106% | [4] 108% | [5] 112% | [6] 106% | [7] 110% | [8] 97% | [9] 83.4% | [10] 104% | [11] 102% | [12] 106% | [13] 96.5% | [14] 97.3% | [20] 104% | [16] 107% | [17] 96.5% | [18] 106% | [19] 113%

OC(c1ccccn1)C(O)c1ccccn1 (stereo not drawn)
inactive: [1] 115% | [2] 96.8% | [3] 122% | [4] 108% | [5] 123% | [6] 102% | [7] 118% | [8] 102% | [9] 102% | [10] 103% | [11] 97.6% | [12] 106% | [13] 89.9% | [14] 99.3% | [20] 109% | [16] 106% | [17] 95.6% | [18] 96% | [19] 113%

O=C(NC1CCCCC1)OCc1c(COC(=O)NC2CCCCC2)c(-c2ccc(Cl)c(Cl)c2)n2c1CCC2
inactive: [1] 20.2% | [2] 10.5% | [3] 31.8% | [4] 42.3% | [6] 29.2% | [7] 24.7% | [8] 20.1% | [9] 66.2% | [10] 21.6% | [11] 33.6% | [12] 26.7% | [13] 15.7% | [14] 44.5% | [20] 29.4% | [15] 55.1% | [18] 13.3% | [19] 75.6%
active: [5] -13.6% | [17] 9.04%

Cc1cc(C)cc(NCCC#N)c1
inactive: [1] 114% | [2] 102% | [3] 164% | [4] 106% | [5] 448% | [6] 105% | [7] 103% | [8] 104% | [9] 124% | [10] 117% | [11] 106% | [12] 105% | [13] 94.6% | [14] 96.5% | [20] 105% | [16] 107% | [17] 105% | [18] 105% | [19] 108%

Cc1ccc(/C(C#N)=C/c2ccc3c(c2)OCO3)cc1
inactive: [1] 98.1% | [2] 32.4% | [3] 84.3% | [4] 73.3% | [5] 75.3% | [6] 87.7% | [7] 110% | [8] 91.1% | [9] 87.1% | [10] 75.2% | [11] 69.5% | [12] 37.1% | [13] 67.8% | [14] 88.4% | [20] 63.2% | [15] 81.9% | [16] 58.6% | [17] 73.5% | [19] 81.4%

COc1ccc(C(C)C=O)cc1 (stereo not drawn)
inactive: [1] 109% | [2] 104% | [3] 133% | [4] 110% | [5] 139% | [6] 114% | [7] 115% | [8] 99% | [9] 117% | [10] 109% | [11] 93.8% | [12] 112% | [13] 88.4% | [14] 107% | [20] 107% | [16] 123% | [17] 106% | [18] 105% | [19] 116%

Nc1nc(N)c(N=Nc2ccc(C(=O)O)cc2)c(N)n1
inactive: [1] 111% | [2] 108% | [3] 106% | [4] 107% | [5] 113% | [6] 107% | [7] 104% | [8] 101% | [9] 30.9% | [10] 98.4% | [11] 109% | [12] 105% | [13] 103% | [14] 95.1% | [20] 103% | [16] 100% | [17] 94.4% | [18] 101% | [19] 103%

Cc1cc2nc(CO)[nH]c2cc1C
inactive: [1] 104% | [2] 111% | [3] 144% | [4] 109% | [5] 89.8% | [6] 88.7% | [7] 121% | [8] 107% | [9] 92% | [10] 107% | [11] 107% | [12] 102% | [13] 90.9% | [14] 98% | [20] 108% | [16] 112% | [17] 99.7% | [18] 110% | [19] 108%

O=[N+]([O-])c1cccc(N=Nc2ccc(O)cc2O)c1
inactive: [1] 95.2% | [2] 17.7% | [3] 65.8% | [4] 76.5% | [5] 83.5% | [6] 83.4% | [7] 95.7% | [8] 89.7% | [9] 72.5% | [10] 97% | [11] 48% | [12] 86.2% | [13] 69.7% | [14] 78.2% | [20] 63.7% | [15] 58.5% | [16] 74.2% | [18] 81.1% | [19] 99.1%

CC(=O)Nc1ccc(NC(C)=O)c2c1C(=O)c1ccccc1C2=O
inactive: [1] 96% | [2] 91.4% | [3] 86.1% | [4] 59.7% | [5] 108% | [6] 95.9% | [7] 99.8% | [8] 92.3% | [9] 110% | [10] 101% | [11] 86.1% | [12] 99.7% | [13] 85.9% | [14] 111% | [15] 81.9% | [16] 96.8% | [17] 73.3% | [18] 86% | [19] 115%

O=c1cc(-c2ccccc2)[nH]c(=S)[nH]1
inactive: [1] 104% | [2] 96.2% | [3] 83.5% | [4] 103% | [5] 108% | [6] 92.1% | [7] 188% | [8] 102% | [9] 109% | [10] 102% | [11] 107% | [12] 101% | [13] 96.9% | [14] 104% | [15] 91% | [16] 104% | [17] 106% | [18] 98.3% | [19] 103%

O=[N+]([O-])c1ccc(Cl)c(S(=O)(=O)O)c1
inactive: [1] 109% | [2] 100% | [3] 120% | [4] 110% | [5] 126% | [6] 105% | [7] 112% | [8] 97.8% | [9] 96.6% | [10] 107% | [11] 96.6% | [12] 138% | [13] 85.8% | [14] 106% | [20] 111% | [16] 104% | [17] 105% | [18] 102% | [19] 111%

O=C(O)/C=C/c1ccc2c(c1)CCC2
inactive: [1] 118% | [2] 86.9% | [3] 121% | [4] 118% | [5] 106% | [6] 116% | [7] 98.9% | [8] 106% | [9] 97.8% | [10] 106% | [11] 99.5% | [12] 104% | [13] 100% | [14] 105% | [20] 99.3% | [15] 103% | [17] 103% | [18] 102% | [19] 104%
